About 320 (0.1%) of roughly 320,000 compounds were called active.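 Rule for the calls: active = more than half of replicates show inhibition above 20%; inconclusive = some but at most half of replicates above 20% inhibition; inactive = no replicate shows inhibition above 20%.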 For the sample, actives were picked, then their nearest neighbours and some compounds at random.

This test deals with Glycogen synthase kinase-3 alpha (Homo sapiens) (UniProt P49840). Kind of test: blockers of GSK3A enzyme activity – biochemical, luminescence, cell-free homogeneous, HTS, primary screen (AID 2650).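 Note: GST-tagged GSK-3 alpha with peptide substrate and 25 µM ATP; 0% = DMSO neutral wells and 100% = GW8510 positive control wells.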 The following applies: GSK-3 alpha kinase, ADP-Glo luminescence, 60 min; at 10 µM; active compounds read high.
Glycogen synthase kinase-3 alpha (Homo sapiens), sequence (P49840 whole entry, looked up): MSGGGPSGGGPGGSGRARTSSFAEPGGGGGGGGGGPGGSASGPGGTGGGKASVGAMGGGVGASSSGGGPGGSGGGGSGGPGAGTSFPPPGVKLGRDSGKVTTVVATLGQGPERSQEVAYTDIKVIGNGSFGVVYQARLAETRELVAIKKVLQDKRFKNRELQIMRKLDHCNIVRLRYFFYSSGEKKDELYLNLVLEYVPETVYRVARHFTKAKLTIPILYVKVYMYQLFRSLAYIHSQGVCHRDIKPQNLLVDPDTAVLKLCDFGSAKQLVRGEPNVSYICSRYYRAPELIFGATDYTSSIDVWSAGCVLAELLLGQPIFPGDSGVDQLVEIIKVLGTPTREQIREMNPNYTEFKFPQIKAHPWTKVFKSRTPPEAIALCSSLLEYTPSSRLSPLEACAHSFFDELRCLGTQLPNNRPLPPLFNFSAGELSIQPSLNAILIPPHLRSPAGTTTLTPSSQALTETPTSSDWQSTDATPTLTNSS
As to `CCCCN(CCCC)CCC(O)c1cc2c(Cl)cc(Cl)cc2c2cc(C(F)(F)F)ccc12` (centres undefined), the inhibition (commonly the change of the read-out against control, counted positive when it falls) was -3.02% (inactive).

Consider `Brc1ccc(/C=N/N2CCN(C3c4ccccc4-c4ccccc43)CC2)s1`, for which the inhibition is -1% (inactive).

Consider `Cc1ccc(C)c(NC(=O)COC(=O)c2nn(C)c(=O)c3ccccc23)c1`, for which the inhibition was -0.308% (inactive).

As for `CC(Sc1nc2cc(Cl)ccc2s1)C(=O)Nc1ccc2c(c1)OCO2` (centres undefined), the inhibition is -2.34% (inactive).

In the case of `COc1ccc(-n2c(=S)[nH]c3sc4c(c3c2=O)CCc2ccccc2-4)cc1`, the inhibition was -1.96% (inactive).

Consider `NC1=NC[C@@H](Cc2ccc(O)cc2)N1CC1CCCCC1`, for which the inhibition was 1.17% (inactive).

Take `NNC(=O)c1nnn(-c2nonc2N)c1CN1CCCC1`: the inhibition was 23.2% (inactive).

Turning to `Cc1cccc(C)c1NC(=O)CS(=O)CC(=O)N1CCN(c2ccccc2)CC1` (centres undefined), the inhibition was -1.33% (inactive).

In the case of `O=C(OCC(=O)N(CCc1ccccc1)Cc1ccccc1)c1ccccc1[N+](=O)[O-]`, the inhibition was 0.711% (inactive).

Turning to `O=C(NCc1cccs1)c1ccc(CS(=O)Cc2ccccc2Cl)o1` (centres undefined), the inhibition was 2.9% (inactive).

In the case of `N#Cc1ccccc1CN1C(=O)S/C(=C/c2cccn2-c2cccc(C(=O)O)c2)C1=O`, the inhibition was 3.06% (inactive).

In the case of `OC(COCC1COc2ccccc2O1)CN1CCN(c2ccc(F)cc2)CC1` (centres undefined), the inhibition was -3.09% (inactive).

Consider `CCc1ccccc1NC(=O)CSc1nnc(-c2ccncc2)o1`, for which the inhibition is 0.246% (inactive).

With `CCc1nc(SCC(=O)Nc2ccccc2OC)n[nH]1`, the inhibition is 0.384% (inactive).

On to `CC(C)(C)c1cc(CN2CCN(CCC#N)CC2)cc(C(C)(C)C)c1O`, for which the inhibition was -0.131% (inactive).

For `c1ccc2c(NCC3CCCO3)nc(-c3ccncc3)nc2c1` (centres undefined), the inhibition was 4.61% (inactive).

Turning to `Cc1ccc(NC(=O)CN(C)C(=O)c2ccc(Cl)c(S(=O)(=O)NCc3ccco3)c2)cc1`, the inhibition was -2.08% (inactive).

As to `Cc1noc(COc2ccccc2OCc2onc(C)c2Cl)c1Cl`, the inhibition is -1.26% (inactive).

For the compound `CC(=O)c1cnc(SCC(=O)O)nc1C`, the inhibition is -1.4% (inactive).

For `Cc1ccc(CNCc2ccc3c(c2)OCO3)c(C)c1`, the inhibition was -0.957% (inactive).

On to `O=C(c1ccc(CS(=O)(=O)c2ccccc2)o1)N1CCN(c2ccccc2)CC1`, for which the inhibition was -1.56% (inactive).

Turning to `O=C(c1ccccc1F)N(Cc1ccccc1)Cc1ccccc1`, the inhibition was 0.121% (inactive).

Turning to `COC(=O)c1sc(N)c(C(=O)OC)c1COC(=O)CNS(=O)(=O)c1ccc(C)cc1`, the inhibition was -5.73% (inactive).

Turning to `CCCCN(CC)CCNC(=O)c1[nH]c(C)c(C(C)=O)c1C`, the inhibition was 1.47% (inactive).

Take `CC(C)(C)NS(=O)(=O)NC(=O)C1=C(N2CCCC2)COC1=O`: the inhibition was -2.51% (inactive).

Take `COc1ccc(NC(=O)c2cc([N+](=O)[O-])ccc2NC(=O)CNC2CCCCC2C)c(OC)c1` (centres undefined): the inhibition was -2.82% (inactive).

Consider `Cc1cc(C)cc(N(CCC#N)C(=O)CN2C(=O)NC3(CCCC3)C2=O)c1`, for which the inhibition was -1.84% (inactive).

For `Cc1ccc(-n2c(C)cc(/C=N/Nc3ccc([N+](=O)[O-])cn3)c2C)c(C)c1`, the inhibition is 0.104% (inactive).

Turning to `O=C(NCc1nnc(SCC(=O)N2CCC(Cc3ccccc3)CC2)o1)c1ccco1`, the inhibition is -0.692% (inactive).

With `COc1ccc(S(=O)(=O)N(C)C[C@H]2Oc3c(NC(=O)Nc4ccc5c(c4)OCO5)cccc3C(=O)N([C@H](C)CO)C[C@@H]2C)cc1`, the inhibition is -2.73% (inactive).

Turning to `O=C(O)CCCN1C(=O)C2C3c4ccccc4C(c4ccccc43)[C@@H]2C1=O` (some centres undefined), the inhibition is -1.27% (inactive).

For the compound `CC(C)n1cnc2c(Nc3cccc(Cl)c3)nc(N(CCO)CCCO)nc21`, the inhibition is 9.71% (inactive).

Turning to `O=C(CSc1nc2ccccc2c(=O)n1Cc1ccc(F)cc1)NCC1CCCO1` (centres undefined), the inhibition is -2.48% (inactive).

As to `Cc1ccc(C)c(CN2CCC(CNC(=O)Nc3ccc(C)c(F)c3)CC2)c1`, the inhibition is -0.807% (inactive).

Turning to `Cn1c(SCC(=O)Nc2nccs2)nnc1-c1cccnc1`, the inhibition is 2.04% (inactive).

On to `CCOC(=O)CCCCCC(=O)Nc1ccc2c(c1)CC(=O)N([C@@H](C)CO)C[C@H](C)[C@@H](CN(C)Cc1ccccc1)O2`, for which the inhibition is -2.38% (inactive).

With `CC1CCCN(C(=O)CN2C(=O)c3ccccc3S2(=O)=O)C1` (centres undefined), the inhibition is -0.713% (inactive).

Consider `COc1ccc(C(=O)NCc2ccccc2C)cc1S(=O)(=O)NC1CCCC1`, for which the inhibition is -2.96% (inactive).

Turning to `CC1CC1C(=O)OCC(=O)Nc1cccc(F)c1` (centres undefined), the inhibition was -2.53% (inactive).

On to `Cc1ccc(N2C(=O)CC(N3CCSCC3)C2=O)c(C)c1` (centres undefined), for which the inhibition is -1.07% (inactive).

`N#CCc1c(C#N)c(N)nc(N2CCCC2)c1C#N`: the inhibition was 5.31% (inactive).

For `CC(C)(C)OC(=O)C[C@@H]1C/C=C\C[C@H](CC(=O)N[C@@H](CO)Cc2ccccc2)C(=O)N[C@H](Cc2ccccc2)COC1=O`, the inhibition is 0.493% (inactive).

Turning to `COc1ccccc1CNC(=O)Cn1c(=O)oc2cc(Cl)ccc21`, the inhibition is -2.27% (inactive).

Turning to `CC(C)(C)c1nc(NCC2CCCO2)c2nnn(Cc3ccccc3)c2n1` (centres undefined), the inhibition was -0.49% (inactive).

As for `CCCN1C2=C(C(=O)CCC2)C(c2ccc(O)c(Br)c2)C2=C1CCCC2=O`, the inhibition was 0.35% (inactive).

Consider `O=C1c2ccccc2C2=Nc3ccccc3SC(c3ccccc3F)C12` (centres undefined), for which the inhibition was -0.696% (inactive).

On to `CC1CCCCC1NC(=O)CCS(=O)(=O)c1cccc2nonc12` (centres undefined), for which the inhibition is -1.36% (inactive).

Take `O=C(c1ccncc1)N1CCN(S(=O)(=O)c2cc(C(F)(F)F)cc(C(F)(F)F)c2)CC1`: the inhibition is -4.58% (inactive).

Regarding `Nc1nonc1-n1nnc(C(=O)N/N=C\c2ccncc2)c1CN1CCCCC1`, the inhibition is 107% (active).

In the case of `Cc1cc(C)c(S(=O)(=O)n2cc(C(C)C(N)C(=O)O)c3ccccc32)c(C)c1` (centres undefined), the inhibition is -2.93% (inactive).

`COc1ccc(S(=O)(=O)N2CCN(C(C)C(=O)Nc3ccc(C(C)C)cc3)CC2)cc1` (centres undefined): the inhibition is 1.33% (inactive).

Regarding `CCc1ccc(C(=O)COC(=O)c2ccco2)cc1`, the inhibition was -0.284% (inactive).

On to `Cc1cc(C)c(C(=O)CSc2nc(C)cc(=O)[nH]2)c(C)c1`, for which the inhibition is -3.36% (inactive).

`CC(C)(C)c1ccc(/C=C/C(=O)NCCCn2ccnc2)cc1`: the inhibition is 1.07% (inactive).

(Values after PubChem BioAssay AID2650 (Broad Institute, 2010).)
